High-throughput results deposited in PubChem by National Center for Advancing Translational Sciences (NCATS).
A selection: hits, their analogues and other compounds. The true share with any hit is near 18%.
TDP1 cell noCPT – qHTS for Inhibitors of human tyrosyl-DNA phosphodiesterase 1 (TDP1): qHTS in cells in absence of CPT. hit rate 15% among 420,000. Potency, µM (titrated, usually from 46.2 µM), for inactives: top-dose activity change, negative = growth inhibition, most hits filed as inhibitors. AID 686978, 2013. DT40 Tdp1-/- hTDP1 cells, no CPT, ATP luminescence, 48 h; note: potency is the fitted concentration of half-maximal effect; nearly all actives have a fitted effect of over 55% in size
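Growth of hTDP1-complemented DT40 Tdp1-knockout cells is measured by ATP luminescence after at least 48 hr compound exposure at 37 °C, with DMSO substituting for the 20 nM CPT used in the parallel screen.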
TDP1 inh – inhibitors of human tyrosyl-DNA phosphodiesterase TDP1; Potency, µM (top dose mostly 130 µM), for the others: at the highest dose activity change, negative = inhibition, most hits filed as inhibitors; AID 485290; hit rate 0.28% among 350,000; Q9NUW8; recombinant TDP1, AlphaScreen DNA substrate cleavage; note: potency is the fitted concentration of half-maximal effect; nearly all actives have a fitted effect of over 40% in size
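Compounds were preincubated with Tdp1 (1 nM final) for 15 min at room temperature before substrate (15 nM final) started a 5 min reaction; beads (10 ug/ml final) were then added for 10 min before AlphaScreen detection.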
TDP1 cell CPT – growth inhibition of DT40 Tdp1-/-;hTDP1 cells with camptothecin (screen for TDP1 inhibitors); chicken DT40 Tdp1-/-;hTDP1 cells + 20 nM CPT, ATP luminescence, 48 h; Potency, µM (doses to about 46.2 µM), for inactives: at the highest dose activity change, negative = growth inhibition, most hits filed as inhibitors; hit rate 12% among 420,000; note: potency is the fitted concentration of half-maximal effect; nearly all actives have a fitted effect of over 55% in size
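Chicken DT40 Tdp1-/- cells complemented with human TDP1, 400 cells/well, exposed to compounds plus 20 nM camptothecin for at least 48 h at 37 C; viability read as ATP content by CellTiter-Glo luminescence.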
IL-1B inflam inh – blocks inflammasome-driven IL-1 beta release; THP-1 LPS/ATP IL-1B secretion, AlphaLISA, 16 h; hits give low values; activity change, % at 57.5 µM; hit rate 4.7% among 360,000; in the data active = activity change below about -50%; inconclusive = mostly about -30% to -49%
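THP-1 cells pretreated 1 hr with compounds (up to 57.5 uM final), then stimulated with LPS (250 ng/mL final) plus ATP (1.25 mM final); secreted IL-1B measured by AlphaLISA after 16 hr, decreased signal indicating inhibition.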
CtBP-E1A inh – CtBP/E1A binding inhibition; AlphaScreen GST-E1A/His-CtBP binding, 1536-well; hits give low values; activity change, % (concentration not given with the values); hit rate 0.49% among 340,000; AID 651724; in the data active = activity change below about -65%; inconclusive = mostly about -30% to -63%
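Protein mix (5X: 125 nM each GST-E1A, His-CtBP) was incubated with pinned compound 2 h at 37 deg C in dark, in 50 mM Tris pH 8.0 buffer with 300 mM NaCl. Glutathione donor and nickel acceptor beads followed; AlphaScreen signal read after 1 h.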
Six1-Eya2 blk – inhibitors of human Six1/Eya2 interaction | AlphaScreen GST-Six1/His-Eya2 binding, biochemical; hits give low values | activity change, % (concentration not given with the values) | hit rate 0.56% among 360,000; in the data active = activity change below about -65%; inconclusive = mostly about -30% to -63%
Target sequence (O00167 whole entry, looked up): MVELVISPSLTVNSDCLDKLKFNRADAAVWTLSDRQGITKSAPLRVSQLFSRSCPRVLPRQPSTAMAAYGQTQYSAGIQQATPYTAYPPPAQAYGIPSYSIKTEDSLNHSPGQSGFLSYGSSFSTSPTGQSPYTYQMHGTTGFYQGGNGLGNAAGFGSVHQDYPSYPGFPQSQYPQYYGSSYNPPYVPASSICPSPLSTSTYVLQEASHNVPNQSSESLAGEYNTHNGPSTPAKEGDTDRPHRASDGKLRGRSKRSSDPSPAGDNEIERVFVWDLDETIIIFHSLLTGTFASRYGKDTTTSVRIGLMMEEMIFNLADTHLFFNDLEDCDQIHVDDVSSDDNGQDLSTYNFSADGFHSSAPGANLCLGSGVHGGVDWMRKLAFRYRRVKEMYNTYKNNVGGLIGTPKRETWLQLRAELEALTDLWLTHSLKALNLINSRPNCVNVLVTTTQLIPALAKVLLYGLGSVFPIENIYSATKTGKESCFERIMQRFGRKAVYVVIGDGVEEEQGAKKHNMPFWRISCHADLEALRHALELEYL
Target sequence (Q15475 whole entry, looked up): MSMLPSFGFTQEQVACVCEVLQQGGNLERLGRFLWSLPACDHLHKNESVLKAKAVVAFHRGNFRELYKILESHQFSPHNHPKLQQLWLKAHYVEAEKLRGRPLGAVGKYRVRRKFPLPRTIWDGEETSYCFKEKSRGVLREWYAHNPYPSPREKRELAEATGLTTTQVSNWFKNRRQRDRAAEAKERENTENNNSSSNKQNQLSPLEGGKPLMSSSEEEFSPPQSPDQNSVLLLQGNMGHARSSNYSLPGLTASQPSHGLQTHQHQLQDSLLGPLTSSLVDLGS
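Compounds are tested against tagged Six1 and Eya2 proteins bridged by glutathione donor and nickel acceptor beads; after a one-hour incubation at 37 °C without light, AlphaScreen emission is recorded.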
The depositor's hits bear a star; ? = inconclusive; . = no result shown; [ ] = another dose, or the depositor's remark. Unless noted, calls come from the whole dose curve; as a rule, active = well fitted curve in the direction sought with a large enough effect; inconclusive = small, poorly fitted or top-dose-only effect, or another doubt; inactive = no such curve, though single readings can be large; an effect the other way counts as inactive or inconclusive. % is set by controls: 0 for no effect and ±100 for the full control effect.

SMILES	TDP1 cell noCPT	TDP1 inh	TDP1 cell CPT	IL-1B inflam inh	CtBP-E1A inh	Six1-Eya2 blk
Cc1cc(NC(=O)C2(C)CCN2C(C)C)c2ccccc2n1 (stereo not drawn)	21µM*	.	?	90	1	-2
COCCNc1nc(NCCNC(C)=O)c2sc(-c3ccccc3)cc2n1	?	.	?	.	-15	-7
COc1cc(/C=C/C(=O)OCC(=O)NCc2ccc(F)cc2)ccc1O	2.3µM*	-14%	2.6µM*	67	-1	2
CCCC(=O)OC1=C(C(C)=O)N(Cc2ccccc2)S(=O)(=O)c2ccccc21	?	1%	?	.	.	.
COc1ccc(N2CCN(C(=O)COC(=O)c3ccccc3OCc3ccc(F)cc3)CC2)cc1	?	10%	?	13	-27	-8
COc1ccc(-c2c[n+]3c(n2-c2ccccc2)SCC3)cc1	4.6µM*	.	8.2µM*	-6	4	3
O=C(CN1CCC(Cc2ccccc2)CC1)NC(=O)NCc1ccccc1	-23%	0%	-3%	-52*	0	6
Cc1cccc(C)c1NC(=O)CN1CCc2ccccc2C1	16µM*	.	10µM*	8	0	-5
Cc1ccc(-c2nc(=S)c3c(n2Cc2ccco2)CC(C)(C)OC3)cc1	23µM*	0%	16µM*	10	-10	-1
O=C(Nc1ccccc1)OC[C@@H]1C=CS(=O)(=O)N1Cc1ccc(Br)cc1	?	.	?	-68*	-1	1
CN(Cc1ccc(C#CCCO)cc1)CC1CCCN(CCc2ccc(Cl)cc2)C1 (stereo not drawn)	15µM*	.	18µM*	-29	.	-26
Cc1ccc(N2C(=O)C(CC(=O)Nc3ccccc3)N(CCC3=CCCCC3)C2=O)cc1 (stereo not drawn)	21µM*	1%	16µM*	.	.	.
CN1CCN(NC(=O)c2cc(-c3ccc(Br)s3)nc3ccccc23)CC1	7.3µM*	9%	?	?	-4	4
CC(=O)Nc1ccc2nc(SCCOc3ccc(C)cc3)sc2c1	?	1%	-19%	.	.	.
CC1(C(=O)NS(=O)(=O)Cc2ccccc2C(F)(F)F)CCN1C(=O)Cc1cccs1 (stereo not drawn)	-15%	.	?	18	9	9
COc1cc(Nc2nc(SCC(=O)c3ccc(Cl)c(Cl)c3)nc3ccccc23)cc(OC)c1	0.65µM*	5%	1.3µM*	.	.	.
O=C(NC(NCc1ccccc1)C(Cl)(Cl)Cl)c1cccnc1 (stereo not drawn)	-18%	-2%	-13%	15	9	9
COc1cc(C(=O)OCC(C)=O)c([N+](=O)[O-])cc1OC	10%	5%	3%	31	-9	15
CCCn1c(C)nc2c(N3CCN(C)CC3)nc(C)nc21	.	3%	.	.	.	.
COc1ccc(CCCNC(=O)C2Cc3c(-c4cccc(NC(C)=O)c4)ccnc3O2)cc1 (stereo not drawn)	3.7µM*	.	5.8µM*	31	12	-3
O=C(Cn1c(=O)n(CCc2c[nH]c3ccccc23)c(=O)c2cccnc21)Nc1ccccc1F	23µM*	8%	15µM*	-7	-4	-6
Cc1cccc(N2CCN(C3C(=O)Nc4ccccc4-n4nnnc43)CC2)c1C (stereo not drawn)	7.3µM*	.	12µM*	29	-2	0
CCCCn1c(N)c(N(Cc2ccccc2OC)C(=O)c2ccc([N+](=O)[O-])s2)c(=O)[nH]c1=O	18µM*	.	?	65	-8	-2
Cn1c(SCc2ccccc2)nnc1-c1ccc(O)cc1	6%	5%	0%	1	3	-1
Cc1ccc(CNC(=O)c2nc(SCc3ccc(C)cc3)ncc2Cl)cc1	?	0%	-10%	.	.	.
SMILES	TDP1 cell noCPT	TDP1 inh	TDP1 cell CPT	IL-1B inflam inh	CtBP-E1A inh	Six1-Eya2 blk
CC(C)c1ccc(CC(=O)N2CCC2(C)C(=O)NS(=O)(=O)c2ccc(F)cc2F)cc1 (stereo not drawn)	-20%	.	-11%	57	-1	4
Cc1ccc(S(=O)(=O)c2ncccc2N)cc1	3%	.	11%	0	.	7
CC(=O)c1c(N2CCN(Cc3ccccc3)CC2)[nH]c(-c2ccccc2)nc1=S	?	10%	?	4	-5	-8
CCn1nccc1C(=O)Nc1cc(Cl)ccc1Cl	-6%	6%	-2%	-55*	12	10
O=C(Nc1cccc(F)c1)N1CCC2(CC1)CCN(C(=O)c1cccc(F)c1)CC2	21µM*	.	-6%	.	.	.
Cc1ccc2c(c1)c(=O)c1c3n2CCN(C(=O)CCl)C3CC1 (stereo not drawn)	16µM*	.	26µM*	-15	-12	-22
NC(=O)N1N=C2/C(=C/c3ccccc3)CCCC2C1c1ccccc1 (stereo not drawn)	?	10%	-20%	-57*	-2	-8
Cc1cccc(C)c1NC(=S)N/N=C/c1c(Cl)cccc1Cl	21µM*	3%	?	4	1	12
CC1CCN(C(=O)c2ccc(N3C(=O)c4ccccc4C3=O)cc2)CC1	-18%	1%	2%	8	7	2
COc1ccc(OC)c(CCNC(=O)CC2(CC3=NS(=O)(=O)c4ccccc4N3)CCCC2)c1	?	.	12µM*	-13	2	0
Cc1cc(C)cc(OCCSc2nc3ccc(NC(=O)c4ccc5c(c4)OCO5)cc3s2)c1	5.2µM*	2%	?	.	.	.
Cc1nnc2sc(SCc3cccc(Cl)c3)nn2c1=O	?	1%	-8%	-100*	0	10
CCOC(=O)C1=CCN(S(=O)(=O)c2ccc(Br)cc2)C1c1ccccc1 (stereo not drawn)	?	.	-26%	4	11	20
CCCCC(=O)Nc1ccc(C(=O)OC2CCCCC2)cc1	?	2%	?	-9	11	11
CN(C)c1ccc(-c2noc(C3CCN(S(=O)(=O)c4cccc(Cl)c4)CC3)n2)cc1	?	1%	?	-3	-8	-6
